Hits are enriched below; roughly 7.4% of the tested compounds scored in any of these assays.
FLuc counter – qHTS profiling assay for firefly luciferase inhibitor/activator using purifed enzyme and Km concentrations of substrates (counterscreen for miR-21 project); purified FLuc, Km substrates, luminescence inhibition; Potency, µM (series often up to 57.5 µM), for the others: at the highest dose activity change, negative = inhibition, hits mostly inhibitors; actives 6.9% (n = 360,000); AID 588342, 2011;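 also: plate controls were vehicle for no effect and reference inhibitor for full effect; nearly all actives have a fitted effect of over 55% in size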
Target sequence (P08659 whole entry, looked up): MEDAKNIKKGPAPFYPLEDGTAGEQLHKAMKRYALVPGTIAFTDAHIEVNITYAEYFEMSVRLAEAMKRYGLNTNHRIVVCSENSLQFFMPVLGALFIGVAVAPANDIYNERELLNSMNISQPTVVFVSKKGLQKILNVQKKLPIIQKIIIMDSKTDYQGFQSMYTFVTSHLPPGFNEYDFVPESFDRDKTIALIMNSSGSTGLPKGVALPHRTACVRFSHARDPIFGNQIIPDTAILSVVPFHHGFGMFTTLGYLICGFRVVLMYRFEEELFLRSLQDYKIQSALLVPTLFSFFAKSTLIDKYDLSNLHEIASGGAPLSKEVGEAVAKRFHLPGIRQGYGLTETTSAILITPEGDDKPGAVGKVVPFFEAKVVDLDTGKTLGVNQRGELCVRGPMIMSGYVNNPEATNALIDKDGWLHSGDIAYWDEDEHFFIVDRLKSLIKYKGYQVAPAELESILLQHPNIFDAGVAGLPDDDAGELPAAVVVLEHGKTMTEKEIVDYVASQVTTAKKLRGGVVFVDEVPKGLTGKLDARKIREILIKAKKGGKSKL
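Purified P. pyralis luciferase (10nM final) with 10uM D-luciferin and 10uM ATP (Km levels) in 50mM Tris acetate pH 7.5, 10mM Mg acetate, 0.01% Tween-20, 0.05% BSA; qHTS 6-point titration, ~60 µM downward; luminescence read.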
ELG1 genotoxic – qHTS screen for small molecules that induce genotoxicity in human embryonic kidney (HEK293T) cells expressing luciferase-tagged ELG1. Potency, µM (highest dose often 46 µM), for inactives: at the top dose activity change, positive = activation, hits mostly activators. AID 504466, 2011. HEK293T ELG1-luciferase reporter, luminescence, 16 h. actives 1.3% (n = 330,000); also: % of control where 0% means no effect; nearly all actives have a fitted effect of over 60% in size
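Quantitative HTS format in 1536-well plates. HEK293T ELG1-luciferase reporter cells receive test compound and are incubated 16 hr at 37 °C, 5% CO2; ONE-Glo added, 30 min room temperature, then luminescence read.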
Rab9 prom act – qHTS Assay for Rab9 Promoter Activators. Huh7 Rab9 promoter-luciferase reporter, luminescence, 24 h. Potency, µM (titrated, usually from 9.22 µM), inactives show at the top dose activation, negative = inhibition, actives largely listed as activators. actives 2.8% (n = 320,000); also: % of control where 0% means no effect; nearly all actives have a fitted effect of over 60% in size
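Using Huh7 cells stably transfected with Rab9 promoter–luciferase, compounds were incubated 24 h at 37 °C, 5% CO2; luciferase luminescence was read 10 min after reagent addition.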
SMN2 splice up – qHTS Assay for Enhancers of SMN2 Splice Variant Expression; actives 2.8% (n = 210,000); Potency, µM (highest dose often 46.1 µM), for the others: at the top dose activity change, positive = activation, hits mostly activators; HEK293 SMN2-luciferase splicing reporter, luminescence, 30-36 h; also: % of control where 0% means no effect; nearly all actives have a fitted effect of over 55% in size
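HEK293 cells carry an SMN2 […]–luciferase reporter in which exon 7 inclusion puts luciferase in frame. Cells were plated 10-12 h before compound addition, then incubated 30-36 h at 37C. ONE-Glo luminescence was read; sodium butyrate at 4.5 mM final served as control.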
NPC1 prom act – qHTS Assay for NPC1 Promoter Activators. actives 2.4% (n = 320,000). Potency, µM (doses to about 9.22 µM), for inactives: top-dose activation, usual class: activators. AID 485313, 2010. Huh7 NPC1 promoter luciferase reporter, 24 h; also: % of control where 0% means no effect; nearly all actives have a fitted effect of over 60% in size
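Compounds in DMSO were transferred onto Huh7 NPC1-luciferase reporter cells pre-incubated 2 h; after 24 h at 37 °C, Amplite reagent was dispensed and luminescence recorded 10 min later.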
* hit, by the source's call; ? = inconclusive; · = no result given; [ ] = dose if it differs, or a comment. Calls follow the shape of the dose curve; as a rule, active = well fitted curve in the direction sought with a large enough effect; inconclusive = small, poorly fitted or top-dose-only effect, or another doubt; inactive = no such curve, though single readings can be large; an effect the other way counts as inactive or inconclusive. Potency is read from the fitted curve at half-maximal effect.

SMILES | FLuc counter | ELG1 genotoxic | Rab9 prom act | SMN2 splice up | NPC1 prom act
O=C(Nc1ccc(Cl)c(Cl)c1)N1CCCCCC1 | 6µM* | ? | 2.5µM* | · | 2.8µM*
Cc1c(NC(=O)c2ccc(-c3ccccc3)cc2)cccc1C(=O)O | 0.6µM* | 0.29µM* | ? | · | ?
COc1ccc(CNC(=O)Cc2c(C)c3c(cc(C)c4c(C)coc43)oc2=O)cc1OC | 5% | · | · | 12% | ·
CN(C)C(=O)c1ccc(-c2cc(C(F)(F)F)nn2C)s1 | 15µM* | ? | ? | · | 3.5µM*
CSc1ccc(CNc2ccccn2)cc1 | 15µM* | ? | ? | 12% | ?
CC(C)(C)C(=O)/C=c1\s/c(=C\c2ccc(-c3ccc([N+](=O)[O-])cc3)o2)c(=O)n1CC(=O)NC(N)=O | 0% | -13% | 1% | -25% | -1%
Cc1cccc(OCC(=O)Nc2nc3ccc([N+](=O)[O-])cc3s2)c1 | -8% | -3% | -6% | -18% | -3%
CC1(C)CC(=O)c2c(O)cc(OCC(=O)N3CCN(c4ccccc4)CC3)cc2O1 | 15µM* | -6% | 0% | · | 0%
Cc1c(C(=O)NCCc2ccc(Cl)cc2)sc2nc3n(c(=O)c12)CCCC3 | -8% | · | · | · | ·
O=C(Nc1ccc(SC(F)(F)F)cc1)c1ccccn1 | 0.85µM* | 2.3µM* | 1.4µM* | 2.2µM* | ?
NC(=O)c1sc2nc(-c3ccco3)ccc2c1N | 11µM* | ? | ? | ? | ?
CCC(C(=O)Nc1cc(C)ccc1C)n1c(=O)c(C(F)(F)F)nc2ccccc21 (configuration not stated) | -4% | · | · | · | ·
COc1ccccc1CN1CN(S(=O)(=O)c2ccccc2)c2nc3ccccc3nc21 | 3% | 1% | 0% | · | 9%
Cc1ccc(C(=O)OCC(=O)NC2CCCC2)cc1C | ? | 4% | 0%[1.84 µM] | · | 4%
COc1ccc2c(c1)C(=O)[C@@H](OC(=O)NCCc1ccc(OC)c(OC)c1)[C@H](c1ccc(OC)c(Br)c1)O2 | · | · | · | -1% | ·
O=C(CCBr)N1CCN(C(=O)CCBr)CC1 | · | · | · | -20% | ·
O=C(c1cc(COc2ccc(F)cc2Cl)on1)N1CC[C@@H]2CCCC[C@H]2C1 | -11% | -1% | -2% | · | -6%
C/C(=N\NC(=O)c1ccccc1O)C1C(=O)c2ccccc2C1=O | 13µM* | 8.2µM* | 28% | 10µM* | ?
COc1ccc(-c2nnc(SCC(=O)Nc3cccc(C)c3)s2)cc1 | -7% | · | · | · | ·
Cc1ccc(-n2c(C)cc(/C=C3\NC(=O)NC3=O)c2C)c(C)c1 | 8.5µM* | 8% | 2% | -9% | 1%
COc1ccc(-c2cc(C(=O)NC3=NCCS3)c3ccccc3n2)cc1OC | 9.5µM* | -6% | ? | 5% | 13%
Cc1cc(C(F)(F)F)n2nc(-c3ccc(Br)cc3)cc2n1 | 4% | · | · | 0% | ·
Cn1cccc1C(=O)C(=O)Nc1cc(Cl)cc(Cl)c1 | ? | 25% | ? | -4% | ?
Cc1cc(NCc2ccccn2)nc2ccccc12 | ? | 7% | 6% | 5% | 10%
CC(=O)Nc1cccc(/C(C)=N/NC(=O)c2ccc3c(c2)OCO3)c1 | 6µM* | ? | ? | 11µM* | 28%
SMILES | FLuc counter | ELG1 genotoxic | Rab9 prom act | SMN2 splice up | NPC1 prom act
COc1ccccc1CNC(=O)CCCC(=O)n1nc(C)c2ccccc21 | 2% | -3% | -2% | · | -3%
COC(=O)c1ccc(NC(=O)Nc2ccc(F)cc2F)cc1 | 7.6µM* | ? | 3.5µM* | 20µM* | ?
Cc1ccnc(Nc2nc3ccccc3o2)n1 | 3µM* | 1.2µM* | 0.4µM* | 2.5µM* | ?
Cc1ccccc1Nc1nc(N)nc(CN(C)Cc2ccccc2Cl)n1 | -17% | 7% | 14% | 22% | 12%
O=C(c1cc(-c2ccccc2Cl)on1)N1CCN(C(=O)c2ccco2)CC1 | 19µM* | 1% | -3% | 5% | 1%
CCCCOc1ccc(C(=O)Nc2onc3c2CCCC3)cc1 | 1.7µM* | · | · | 22µM* | ·
CN1C(=O)Cc2cc(S(=O)(=O)CCC(=O)Nc3ccccc3)ccc21 | 0% | · | · | · | ·
